According to PubChem BioAssay (Tox21):
Where “and” joins values, the source holds several entries; their conditions need not be identical. Equal entries are not always repeated. Records with an inconclusive call do not appear. Calls of active or inactive are those of the source. Unless noted, the call rests on the fitted dose curve; in most records, active means well fitted curve in the direction sought with a large enough effect in the repeat runs; inconclusive means weak or mixed curves; inactive means no such curve, though single readings can be large; an effect the other way counts as inactive or inconclusive.

What was measured:
[1] = qHTS assay for small molecule agonists of the p53 signaling pathway (AID 651631; calls by dose curve; further: nearly all actives have a fitted effect of over 15% in size)
Summary of the method: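 Quantitative high-throughput format: 4,000 p53RE-bla HCT-116 cells/well, 5 h pre-incubation, 16 h compound exposure at 37 °C, 2 h room-temperature substrate step, fluorescence intensity measured.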

[2] = qHTS assay for small molecules that induce genotoxicity in human embryonic kidney cells expressing luciferase-tagged ATAD5 (AID 651632); further: nearly all actives have a fitted effect of over 15% in size
Summary of the method: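 A rise in luciferase signal from ATAD5-tagged HEK293T cells marks genetic stress. Cells were exposed to compounds for 16 hr at 37C, 5% CO2, then luciferase was quantified after a 30 min room-temperature incubation with Amplite.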

[3] = qHTS assay for small molecule agonists of the p53 signaling pathway - cell viability (AID 651633; calls by dose curve;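 further: p53RE-bla HCT reporter cells with a stable beta-lactamase p53 reporter; nearly all actives have a fitted effect of over 30% in size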)
Summary of the method: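 p53RE-bla cells, seeded at 4,000 per well and rested 5 h at 37 C/5% CO2, received compounds in DMSO for 16 h at 37 C. CellTiter-Glo was then added, and luminescence was read after 30 min at room temperature to gauge cytotoxicity.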

[4] = qHTS assay for small molecules that induce genotoxicity in human embryonic kidney cells expressing luciferase-tagged ATAD5 - cell viability (AID 651634; calls by dose curve; further: nearly all actives have a fitted effect of over 25% in size)
Summary of the method: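 Cytotoxicity counter-readout: after 15.5 hr compound treatment at 37C, live-cell protease activity in ATAD5-luciferase HEK293T cells measured by CellTiter-Fluor fluorescence, 30 min development at 37C.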

[5] = qHTS assay for small molecule disruptors of the mitochondrial membrane potential - cell viability (AID 720634; calls by dose curve;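 further: human HepG2 liver cancer cells; nearly all actives have a fitted effect of over 20% in size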)
Summary of the method: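 Cytotoxicity was quantified from ATP content by CellTiter-Glo luminescence in the same wells as the MMP dye read-out. HepG2 (2,000 cells/well) were plated overnight and exposed to compounds for 1 hr at 37 C.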

[6] = qHTS assay for small molecule disruptors of the mitochondrial membrane potential (AID 720635); further: potency means the concentration at half of the fitted maximal effect
Summary of the method: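 HepG2 cells (2,000/well) attached overnight at 37C, then took compound for 1 hr at 37C, 5% CO2. Mito-MPS dye was added for 30 min; fluorescence was read at 490/535 nm (monomers) and 540/590 nm (aggregates).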

[7] = qHTS assay to test for compound auto fluorescence at 590 nm (red) in HepG2 cells (AID 720674)
Summary of the method: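 Intrinsic compound fluorescence in the red window (Ex/Em 540/590 nm) is measured in attached HepG2 cells exposed for 1 hr, DMSO vehicle as baseline, benchmarked to Rose Bengal sodium.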

[8] = qHTS assay to test for compound auto fluorescence at 535 nm (green) in HepG2 cells (AID 720675)
[9] = qHTS assay to test for compound auto fluorescence at 460 nm (blue) in HEK293 cells (AID 720678)
Summary of the method: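 HEK293 cells (2,000/well, medium with 10% dialyzed FBS) attached 4-5 hr, then exposed to compound overnight at 37C, 5% CO2. Blue fluorescence read at 405/460 nm, with triamterene as reference fluorophore.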

[10] = qHTS assay to test for compound auto fluorescence at 590 nm (red) in HEK293 cells (AID 720679)
Summary of the method: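 HEK293 cells (2,000/well, 10% dialyzed FBS) attached 4-5 hr, then dosed with compound or DMSO and incubated overnight at 37C, 5% CO2. Red fluorescence read at 540/590 nm, Rose Bengal sodium as reference fluorophore.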

[11] = qHTS assay to test for compound auto fluorescence at 535 nm (green) in HEK293 cells (AID 720680)
[12] = qHTS assay to test for compound auto fluorescence at 460 nm (blue) in HEK293 cell free culture (AID 720681)
Summary of the method: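 Test compounds were pinned into cell-free culture medium (DMEM with 10% FBS) and fluorescence was read directly at Ex/Em 405/460 nm. Signals were expressed as fluorescence equivalents of triamterene, with DMSO vehicle as control.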

[13] = qHTS assay to test for compound auto fluorescence at 535 nm (green) in HEK293 cell free culture (AID 720682)
Summary of the method: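 Measurement is a direct plate read of green fluorescence (485 nm in, 535 nm out) after compound addition to serum-supplemented DMEM lacking cells, with fluorescein used to express intensities.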

[14] = qHTS assay to test for compound auto fluorescence at 590 nm (red) in HEK293 cell free culture (AID 720683)
Summary of the method: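 Tox21 10K library compounds were pinned into cell-free DMEM with 10% FBS and fluorescence was read at excitation 540 nm. Activity is expressed as Rose Bengal sodium equivalency.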

[15] = qHTS assay to test for compound auto fluorescence at 535 nm (green) in HepG2 cell free culture (AID 720686)
[16] = qHTS assay to test for compound auto fluorescence at 460 nm (blue) in HepG2 cells (AID 720687)
Summary of the method: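 Cells (2,000/well in MEM with 10% FBS) attached overnight at 37 C, then were exposed to compound or DMSO for 1 hr at 37 C, 5% CO2. Fluorescence read at Ex/Em 405/460 nm, expressed as triamterene-equivalent signal.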

[17] = target: Glucocorticoid receptor (Homo sapiens) (UniProt P04150); assay: qHTS assay to identify small molecule antagonists of the glucocorticoid receptor (GR) signaling pathway (AID 720692; active means well fitted inhibition curve with a large enough effect in the signal ratio in the repeat runs, not every such curve was filed as active; the % refers to the signal ratio; further: potency means the concentration at half of the fitted maximal effect)
Glucocorticoid receptor (Homo sapiens), sequence (P04150 whole entry, looked up): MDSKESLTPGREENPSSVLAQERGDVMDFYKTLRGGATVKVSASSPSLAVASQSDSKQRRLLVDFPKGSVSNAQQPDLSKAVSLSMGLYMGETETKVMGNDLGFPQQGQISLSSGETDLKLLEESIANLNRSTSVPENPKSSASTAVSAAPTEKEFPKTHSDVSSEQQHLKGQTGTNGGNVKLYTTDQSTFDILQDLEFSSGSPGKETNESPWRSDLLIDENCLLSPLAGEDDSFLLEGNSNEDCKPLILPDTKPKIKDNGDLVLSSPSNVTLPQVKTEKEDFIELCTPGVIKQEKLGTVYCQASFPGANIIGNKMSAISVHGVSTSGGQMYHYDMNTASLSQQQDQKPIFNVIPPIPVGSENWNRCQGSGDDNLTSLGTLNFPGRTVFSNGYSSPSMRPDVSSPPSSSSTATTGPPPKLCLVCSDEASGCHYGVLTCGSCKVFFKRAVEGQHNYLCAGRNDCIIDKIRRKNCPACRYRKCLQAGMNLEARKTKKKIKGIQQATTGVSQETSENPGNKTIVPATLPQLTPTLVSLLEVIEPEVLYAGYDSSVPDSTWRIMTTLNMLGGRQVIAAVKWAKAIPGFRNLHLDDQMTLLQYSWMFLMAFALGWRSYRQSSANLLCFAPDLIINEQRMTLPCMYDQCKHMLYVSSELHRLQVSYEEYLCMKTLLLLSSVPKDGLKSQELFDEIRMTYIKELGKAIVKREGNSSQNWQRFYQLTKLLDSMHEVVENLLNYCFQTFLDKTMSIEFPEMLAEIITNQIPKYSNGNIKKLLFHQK
Summary of the method: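 Inhibition of dexamethasone-driven (5 nM final) beta-lactamase expression was measured in GRE-reporter HeLa cells over 18 h at 37C. Fluorescence was read after 2 h with the B/G FRET substrate at room temperature.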

[18] = qHTS assay to test for compound auto fluorescence at 590 nm (red) in HepG2 cell free culture (AID 720684)
Summary of the method: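 Ex 540 / Em 590 nm read of compound in cell-free MEM (10% FBS). Rose Bengal sodium reference.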

[19] = qHTS assay to test for compound auto fluorescence at 460 nm (blue) in HepG2 cell free culture (AID 720685)
Summary of the method: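 Cell-free plates of MEM plus 10% FBS received 23 nL compound or DMSO vehicle; blue-channel (405/460 nm) intensity scored against triamterene as reference fluorophore.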

[20] = target: Glucocorticoid receptor (Homo sapiens) (UniProt P04150); assay: qHTS assay to identify small molecule agonists of the glucocorticoid receptor (GR) signaling pathway (AID 720691; active means well fitted activation curve with a large enough effect in the signal ratio in the repeat runs, not every such curve was filed as active; the % refers to the signal ratio); conditions: GR-bla HeLa, beta-lactamase reporter ratio, 18 h; activation: at 62.4 µM (top of the series)
Summary of the method: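 Agonist-mode qHTS in HeLa cells stably expressing a glucocorticoid-response-element beta-lactamase reporter. Fluorescence intensity read with FRET substrate (2 h, room temperature) after 18 h compound treatment at 37 C.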

Measured: Potency

O=P(OC(CCl)CCl)(OC(CCl)CCl)OC(CCl)CCl
active: [6] 61.1 µM | [17] 21.8 µM and 30.9 µM
not listed: [18] | [19] | [20]
inactive: all other assays above

O=c1[nH]c(=O)n([C@H]2C[C@H](O)[C@@H](CO)O2)cc1Br
not listed: [17] | [20]
inactive: all other assays above

CC(=O)c1ccccc1
not listed: [5] | [17] | [20]
inactive: all other assays above

CC(=O)CC(=O)Nc1ccccc1C
not listed: [16]
inactive: all other assays above

O=C(OCCOCCOC(=O)c1ccccc1)c1ccccc1
not listed: [5] | [20]
inactive: all other assays above

O=S(=O)(O)c1ccc2ccccc2c1
not listed: [17] | [20]
inactive: all other assays above

CCc1cccc(C)c1N
not listed: [19]
inactive: all other assays above

CCCCCCOCCO
not listed: [16] | [18] | [20]
inactive: all other assays above

CCCC(C)=O
inactive: all assays above

CCCCCCCCCCCCCCCO
not listed: [5] | [6] | [17] | [20]
inactive: all other assays above

CCCCCC(N)=O
not listed: [17] | [20]
inactive: all other assays above

CC(C)(N)CO
not listed: [16] | [19] | [20]
inactive: all other assays above

C#CCN(C)Cc1ccccc1
not listed: [16]
inactive: all other assays above

O=C(O)c1ccc(C(=O)O)cc1
not listed: [5] | [18] | [19]
inactive: all other assays above

O=C(O)c1cc(=O)c2c(OCC(O)COc3cccc4oc(C(=O)O)cc(=O)c34)cccc2o1
not listed: [5] | [17] | [20]
inactive: all other assays above

CC1CCC2CC1C2(C)C (stereo not given)
not listed: [5] | [20]
inactive: all other assays above
